MmCpn inh – Inhibitors of TCP-1 ring complex (TRiC) of Methanococcus maripaludis (MmCpn): qHTS | Chaperonin Mm-Cpn (Methanococcus maripaludis) | purified Mm-Cpn ATPase, ADP Transcreener TR-FRET | Potency, µM (doses to about 76.9 µM), for the others: top-dose activity, negative = inhibition, most hits filed as inhibitors | hit rate 0.031% among 330,000 | AID 504842, 2011; also: potency is read from the fitted curve at half-maximal effect; nearly all actives have a fitted effect of over 80% in size
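Purified archaeal Mm-CPN (25nM final) preincubated 10 min at 37degC with compound, then 10uM ATP for 30 min at 37degC; ADP measured by HTRF Transcreener TR-FRET; buffer 30 mM TRIS pH 7.4, 100mM KCl, 5mM MgCl2, 1mM DTT.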
G9a block – qHTS Assay for Inhibitors of Histone Lysine Methyltransferase G9a; G9a H3K9 monomethylation, AlphaScreen, 2 h; hit rate 8.8% among 350,000; Histone-lysine N-methyltransferase EHMT2 (Homo sapiens), Q96KQ7; Potency, µM (highest dose often 102 µM), inactives show at the top dose activity, negative = inhibition, usual class: inhibitors; also: potency is read from the fitted curve at half-maximal effect; nearly all actives have a fitted effect of over 75% in size
Target sequence (Q96KQ7 913-1193 limits assumed): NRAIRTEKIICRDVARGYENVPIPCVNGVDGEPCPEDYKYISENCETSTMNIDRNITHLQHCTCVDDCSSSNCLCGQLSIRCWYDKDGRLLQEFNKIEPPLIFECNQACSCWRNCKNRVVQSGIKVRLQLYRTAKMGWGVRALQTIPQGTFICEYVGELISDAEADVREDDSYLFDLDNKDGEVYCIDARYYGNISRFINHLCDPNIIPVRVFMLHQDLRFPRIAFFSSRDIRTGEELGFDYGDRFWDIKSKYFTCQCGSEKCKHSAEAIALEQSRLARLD
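Using a bead-based AlphaScreen, monomethylated H3K9 product from 2 h room-temperature reactions (G9a 20 nM, peptide 500 nM, SAM 20 uM) was detected with 0.5 ug/mL rabbit anti-H3K9me1 antibody.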
CCT modulator – High-Throughput Screening for Modulators of Cytosolic Chaperonin Activity | activity change, % (no concentration beside the values), hits read low | hit rate 0.3% among 360,000 | purified chaperonin ATPase assay, HTRF ADP detection, 30 min | AID 651819, 2012; in the data active = activity change below about -30%
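First, chaperonin was dispensed at 40 nM or 20 nM final depending on batch activity. Next, compounds were pinned at 76 uM and ATP added at 10 uM. After 30 min at 37 °C, ADP detection reagents ran 30 min at ambient temperature.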
VDR inhibitor – Inhibitors of the vitamin D receptor (VDR): qHTS. Vitamin D3 receptor (Homo sapiens), P11473. Potency, µM, for inactives: max response, negative = inhibition, most hits filed as inhibitors. VDR-SRC2-3 peptide fluorescence polarization, 2 h. hit rate 0.93% among 400,000. AID 504847, 2011; also: potency is read from the fitted curve at half-maximal effect
Target sequence (P11473 whole entry, looked up): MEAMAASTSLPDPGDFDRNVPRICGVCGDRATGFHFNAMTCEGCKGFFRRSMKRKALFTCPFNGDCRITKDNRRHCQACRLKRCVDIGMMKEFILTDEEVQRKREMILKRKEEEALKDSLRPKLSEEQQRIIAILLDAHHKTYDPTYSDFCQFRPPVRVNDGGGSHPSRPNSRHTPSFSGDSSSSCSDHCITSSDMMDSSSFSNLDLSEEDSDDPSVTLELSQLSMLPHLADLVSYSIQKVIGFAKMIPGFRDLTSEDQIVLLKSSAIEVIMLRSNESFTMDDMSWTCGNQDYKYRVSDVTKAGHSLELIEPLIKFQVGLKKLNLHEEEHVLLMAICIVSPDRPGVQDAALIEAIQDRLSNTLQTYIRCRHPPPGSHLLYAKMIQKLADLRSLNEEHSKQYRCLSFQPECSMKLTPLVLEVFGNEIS
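Reagent solutions, kept cold and dark, are dispensed first; compounds are then pinned in at 23 nl, plates briefly spun, and incubated 2 h at ambient temperature. Inhibition of VDR–SRC2-3 peptide binding is read by fluorescence polarization.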
Sfp PPTase inh – qHTS Assay for Inhibitors of Bacillus subtilis Sfp phosphopantetheinyl transferase (PPTase) | hit rate 3.5% among 310,000 | Biochemical Sfp PPTase activity, qHTS | Potency, µM, without a hit: largest response in the series, negative = inhibition, usual class: inhibitors | 4'-phosphopantetheinyl transferase ffp (Bacillus subtilis), Q9F4F7;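 also: the enzyme is Sfp with the accession as filed and its product quenches rhodamine fluorescence; potency is read from the fitted curve at half-maximal effect; 0% = enzyme reaction without inhibitor and -100% = no enzyme wells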
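Fluorescence-quenching assay: 15 nM Sfp-PPTase preincubated 15 min at room temperature with compound, then 5 uM rhodamine-CoA and 12.5 uM BHQ-2-labelled YbbR peptide added. Fluorescence (ex 525/em 598 nm) read at start and after 30 min; difference gives rate.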
PLK1 PBD block – qHTS for Inhibitors of PLK1-PDB (polo-like kinase 1 - polo-box domain): Primary Screen; Serine/threonine-protein kinase PLK1 (Homo sapiens), P53350; Plk1 PBD binding of FITC phosphopeptide, fluorescence polarization; Potency, µM, for the others: max response, negative = inhibition, usual class: inhibitors; hit rate 2.8% among 360,000; also: potency is read from the fitted curve at half-maximal effect; series mostly up to about 57 µM; nearly all actives have a fitted effect of over 65% in size
* = called active by the depositor; ? = inconclusive; · = no result shown; ! = not active in a repeat; [ ] = remark or other dose. Most compounds without a hit are left out; they make up all but 10% or so of the library. Unless noted, calls follow the shape of the dose curve; as a rule, active = well fitted curve in the direction sought with a large enough effect; inconclusive = small, poorly fitted or top-dose-only effect, or another doubt; inactive = no such curve, though single readings can be large; an effect the other way counts as inactive or inconclusive. Unless noted, % is scaled to controls: 0 for no effect and ±100 for the full control effect.

SMILES	MmCpn inh	G9a block	CCT modulator	VDR inhibitor	Sfp PPTase inh	PLK1 PBD block
CN(C)S(=O)(=O)c1cccc(C(=O)Nc2ccccc2[N+](=O)[O-])c1	0%	-11%[59 µM]	-1	16%	-6%	3%
CCOc1ccc(NC(=O)Cn2c(=O)n(-c3cccc(OC)c3)c(=O)c3c4c(sc32)CCCC4)cc1	·	9%[59 µM]	·	0%	·	·
CC(C)c1ccc(CNc2cc(N3CCCC3)ccc2[N+](=O)[O-])cc1	2%	?	-1	3%	-11%	-5%
Cc1cc(=O)[nH]c(N/N=C/C(C)c2ccccc2)n1 (stereo not given)	-3%	16µM*	-3	10%	?	3%
COc1ccc(OC)c(NC(=O)CN2C(=O)COc3ccc(S(=O)(=O)NC4CCCC4)cc32)c1	·	6%[59 µM]	·	-14%	·	·
Cc1nc(SCC(=O)O)c(C#N)c2c1CCCC2	-2%	50µM*	1	-17%	-4%	?
CCN1/C(=C/c2ccc3cc(C)ccc3[n+]2CC)Sc2cc(C)c(C)cc21	-4%	14µM*	-3	7%	25µM*	5%
CCOc1cccc(C(=O)Nc2ccc(N3CCCC3)cc2)c1	-5%	3.5µM*	-4	-8%	9%	-3%
Cc1ccccc1C(=O)Nc1nnc(SCc2cc(=O)n3ccccc3n2)s1	·	-4%[59 µM]	·	-3%	·	·
NCc1csc(Nc2nncc3ccccc23)n1	·	·	2	·	·	1%
S=c1[nH]nc(-c2cc3c(s2)-c2ccccc2CC3)o1	-15%	?	-10	?	?	21µM*
Cc1ccc(CNC(=O)CCS(=O)(=O)c2cccc3nsnc23)cc1	-1%	8%[12.7 µM]	-4	-2%	8%	-13%
Cc1cccc(C(=O)N/C(=C\c2ccco2)C(=O)N2CCCCCC2)c1	-2%	?	-3	-1%	3%	-3%
N#Cc1ccc(N2CCOCC2)c([N+](=O)[O-])c1	2%	?	-3	?	-2%	15µM*
O=C(Cn1c(=O)c2ccccc2n(CC(=O)Nc2ccc(F)cc2F)c1=O)NCCc1ccccc1	·	-25%[59 µM]	·	-26%	·	·
COc1cc(C2CC(=O)Oc3cc(C)c(Cl)cc32)cc(OC)c1OC (stereo not given)	·	21%	·	-4%	-12%	·
CC1CC(=O)N(CC(=O)Nc2ccc(OC(F)(F)F)cc2)c2ccccc2S1 (stereo not given)	·	-3%[59 µM]	·	9%	·	·
Cn1cccc1/C=C(\C#N)c1ccccc1	4%	22µM*	1	-17%	2%	-9%
O=C(CSc1nc2c([nH]c3ccccc32)c(=O)n1-c1ccc(Cl)cc1)NC1CCCCC1	·	5%[59 µM]	·	-1%	·	·
COc1ccc(-c2cc(OC(=O)c3ccccc3)c3c(C)oc(C)c3c(=O)c2)cc1OC	·	14µM*	·	-7%	·	·
Cc1ccc(OCc2nnc(SCC(=O)O)n2N)cc1	-1%	108%[59 µM]	1	0%	-11%	1%
Cc1cccc(CSc2nnc(-c3ccco3)o2)c1	0%	51%	1	-9%	28µM*	3%
CC1=C(C(N)=O)C(c2cccc(C)c2)n2nc(-c3ccc(Cl)cc3)nc2N1 (stereo not given)	·	11%[59 µM]	·	-2%	·	·
c1cncc(-c2nc(NCC3CCCO3)c3ccccc3n2)c1 (stereo not given)	-6%	-6%	0	8%	-3%	-7%
NC(=O)C1CCN(C(=S)c2ccc(-c3ccc(Br)cc3)o2)CC1	-3%	35µM*	-3	2%	16µM*	12µM*
SMILES	MmCpn inh	G9a block	CCT modulator	VDR inhibitor	Sfp PPTase inh	PLK1 PBD block
N#Cc1c(NC(=O)C2CCCO2)sc2c1CCCCCC2 (stereo not given)	?	?	-4	-10%	-7%	-8%
COc1ccc(N2CCN(CC(=O)Nc3nc(C)cs3)CC2)cc1	1%	3.5µM*	-2	-7%	-27%	-9%
CCN(C(=O)CSc1nnc2c3ccccc3n(CC)c2n1)C1CCS(=O)(=O)C1 (stereo not given)	1%	79µM*	0	-12%	8%	-15%
O=C(/C=C/c1ccccc1Cl)Nc1cccnc1	-3%	19%	-1	-5%	-10%	0%
CCCCn1c(-c2cccc(F)c2)nc2c1c(=O)[nH]c(=O)n2CC(C)C	3%	26%	-2	19%	6%	-6%
COCCn1c(Cc2ccccc2)nnc1SCC(=O)Nc1ccccc1	1%	·	-3	-7%	20%	3%
Cc1ccc(C2NC(=O)c3c(sc(C)c3C)N2)c(O)c1 (stereo not given)	-1%	32µM*	0	9%	50µM*	?
COc1ccc(OCC(=O)Nc2ccc3c(c2)N(C)C(=O)c2ccccc2S3)cc1	·	-5%[59 µM]	·	4%	·	·
CCn1c(-c2ccc(N(C)C)cc2)nc2ccccc21	-4%	79µM*	2	11%	9%	0%
Cc1ccc(C2CC(c3ccc(F)cc3)Nc3nc(N)nn32)cc1 (stereo not given)	2%	23%	1	-19%	-1%	27µM*
O=C(NCCCCCCCN1CCCCCCC1)C(C1CCCCC1)C1CCCCC1	·	·	0	-21%	·	-16%
O=S(=O)(c1ccccc1)N1N=C(c2ccc(Br)cc2)CC1c1ccco1 (stereo not given)	0%	?	0	?	-8%	3µM*
COC(=O)c1ccccc1-c1ccc(/C=N/Nc2nc(N3CCCC3)nc(N3CCCC3)n2)o1	-4%	·	-6	-6%	-10%	2%
Cc1nc2c(C(=O)NCCC(C)C)c[nH]n2c(=O)c1Cc1ccccc1F	0%	·	-4	-6%	3%	21µM*
COc1ccc(C2/C(=C(\O)c3cc(C)ccc3C)C(=O)C(=O)N2CCN(C)C)cc1OC (stereo not given)	0%	-39%[12.7 µM]	-80*	-12%	-19%	2%
CC(=O)Nc1ccc(NC(=O)CCS(=O)(=O)c2ccc3c(c2)CC(=O)N3C)cc1	·	-3%[59 µM]	·	-1%	·	·
COc1ccc(N2CCN(C(c3cccs3)C(C)NS(=O)(=O)c3ccccc3)CC2)cc1 (stereo not given)	1%	?	-3	-11%	3%	2%
CC(=O)c1ccc(-n2c(CCC(=O)O)ccc2-c2ccc(Br)cc2)cc1	-2%	40µM*	-2	-11%	1%	-7%
Cc1cc(Cl)ccc1OCCSc1nnc(-c2cccs2)o1	·	52%[59 µM]	·	3%	·	·

Screening results as filed in PubChem BioAssay.
